# Source: ChEMBL document CHEMBL3433997, “St. Jude Leishmania screening dataset” (2016)
# Key:
# Type in all cases: functional
# [1] = target: Solute carrier family 2, facilitated glucose transporter member 1 (Homo sapiens) (UniProt P11166); experiment: ST_JUDE_LEISH: Cytotoxicity at 2uM final concentration against transgenic Leishmania Mexicana promastigotes LmGLUT1 that are glucose transport deficient and complemented with the human glucose transporter GLUT1. Activity is measured by DNA content using SYBR green in vitro
# Sequence of Solute carrier family 2, facilitated glucose transporter member 1 (Homo sapiens) (P11166 whole entry): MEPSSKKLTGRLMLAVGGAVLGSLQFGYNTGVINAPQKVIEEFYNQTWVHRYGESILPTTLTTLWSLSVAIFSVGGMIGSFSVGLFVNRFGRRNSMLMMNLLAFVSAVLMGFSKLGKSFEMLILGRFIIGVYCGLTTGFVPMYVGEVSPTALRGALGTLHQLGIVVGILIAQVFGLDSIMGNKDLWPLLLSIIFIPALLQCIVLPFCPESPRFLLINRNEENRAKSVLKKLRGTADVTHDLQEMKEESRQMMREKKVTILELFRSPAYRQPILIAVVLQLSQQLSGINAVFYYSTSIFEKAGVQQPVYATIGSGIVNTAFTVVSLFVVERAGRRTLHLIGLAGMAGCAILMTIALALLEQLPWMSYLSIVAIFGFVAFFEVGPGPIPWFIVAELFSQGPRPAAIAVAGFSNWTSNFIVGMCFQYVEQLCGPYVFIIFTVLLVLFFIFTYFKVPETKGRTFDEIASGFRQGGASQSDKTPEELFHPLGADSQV
# [2] = target: Hexose transporter 1 (Plasmodium falciparum) (UniProt O97467); experiment: ST_JUDE_LEISH: Cytotoxicity at 2uM final concentration against transgenic Leishmania Mexicana promastigotes LmPfHT that are glucose transport deficient and complemented with the Plasmodium falciparum hexose transporter. Activity is measured by DNA content using SYBR green in vitro
# [3] = target: Glucose transporter (Leishmania mexicana) (UniProt O61059); experiment: ST_JUDE_LEISH: Cytotoxicity at 2uM final concentration against transgenic Leishmania Mexicana promastigotes LmGT2 that are glucose transport deficient and complemented with the L. Mexicana glucose transporter 2. Activity is measured by DNA content using SYBR green in vitro
Compound,inhibition [1] [%],inhibition [2] [%],inhibition [3] [%]
O=C(N[C@@H](Cc1ccccc1)C(=O)NC1CCCCCC1)c1ccc(O)c(-c2cccc(C(F)(F)F)c2)c1,5.83,4.69,0.57
Cn1cc(CCNc2ccnc(NCCc3coc4ccccc34)n2)c2ccccc21,8.67,6.89,2.14
Cc1cccc2nc(-c3cccc(-c4ccc(NC(=O)c5cccnc5)cc4)c3)[nH]c12,3.18,4.09,2.31
Cc1nc(N)nc(N)c1CCCOc1ccccc1Cl,13.2,27.9,5.78
COc1ccc(NC(=O)[C@H](CC(C)C)Nc2cc(C)nc(NCC3CCCCC3)n2)cc1,3.07,2.78,0.83
